# The supplement of paper PMC4466140
# Legend:
# Experiment in all cases: SPOT peptide array binding signal intensity (averaged, normalized) (arbitrary units (background-subtracted, floor 0; scale differs between SH3 domains)); higher = stronger binding of the SH3 domain to the peptide
# [1] = target: SpBzz1-D2
# Summary of the method: (§1)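 Cellulose membranes carried synthetic 15-mer peptides with cysteines swapped for serines. These were incubated overnight at 4°C with 10 μg/ml of GST-fused SH3 domains from four yeast species in TBS-based blocking buffer. Binding signal, detected with anti-GST antibody and quantified in Genespotter, is the normalized, background-subtracted spot intensity averaged over replicates, in arbitrary units specific to each domain.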
# [2] = target: SpCyk3
# Summary of the method: as §1
# [3] = target: SpHof1
# Summary of the method: as §1
# [4] = target: SpHof1-2
# Summary of the method: as §1
# [5] = target: SpHof1-3
# Summary of the method: as §1
# [6] = target: SpHse1
# Summary of the method: as §1
# [7] = target: SpLsb1
# Summary of the method: as §1
# [8] = target: SpLsb4
# Summary of the method: as §1
# [9] = target: SpMyo1
# Summary of the method: as §1
# [10] = target: SpNbp2
# Summary of the method: as §1
# [11] = target: SpPex13
# Summary of the method: as §1
# [12] = target: SpRvs167
# Summary of the method: as §1
# [13] = target: SpSla1-D1-D2
# Summary of the method: as §1
# [14] = target: SpSla1-D3
# Summary of the method: as §1
binder,measurement,setting,value
WRPRIVPILPYITRL,SPOT peptide array binding signal intensity,[1],1.5
same,SPOT peptide array binding signal intensity,[2],10
same,SPOT peptide array binding signal intensity,[3],14.5
same,SPOT peptide array binding signal intensity,[4],18.5
same,SPOT peptide array binding signal intensity,[5],328
same,SPOT peptide array binding signal intensity,[6],315
same,SPOT peptide array binding signal intensity,[7],3
same,SPOT peptide array binding signal intensity,[8],157
same,SPOT peptide array binding signal intensity,[9],107
same,SPOT peptide array binding signal intensity,[10],55.5
same,SPOT peptide array binding signal intensity,[11],6.5
same,SPOT peptide array binding signal intensity,[12],167
same,SPOT peptide array binding signal intensity,[13],≤ 0
same,SPOT peptide array binding signal intensity,[14],≤ 0
